Results reported in PubChem BioAssay AID651812 (National Center for Advancing Translational Sciences (NCATS), 2012).
In all, about 2,100 compounds went through this assay and about 650 (31%) were called active. Not shown: some 16% with an inconclusive outcome. Calls follow the shape of the dose curve; as a rule, active = well fitted inhibition curve with a large enough effect; inconclusive = small, poorly fitted or top-dose-only effect; inactive = flat fitted curve, though single readings scatter. The list shows a part of the results. A call without a number means that no potency is given here.

Experiment: qHTS for inhibitors of Vif-A3G interactions: Cherry picks; also: nearly all actives have a fitted effect of over 80% in size
Conditions: HeLa A3G-eYFP + Vif (tagged APOBEC3G with the HIV-1 protein that degrades it), 24 h; Potency: eYFP fluorescence increase; series mostly up to 36.9 µM
Method in brief: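 HeLa cells stably expressing A3G-eYFP and Vif, cultured overnight then exposed to compounds at several concentrations for 24 hours at 37 C, 5% CO2; cellular yellow fluorescence (488 nm ex, 500-530 nm em) imaged on Acumen, MG132 positive control.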
Potency is read from the fitted curve at half-maximal effect.

| SMILES | Potency |
| --- | --- |
| Cc1c(C(=O)OC2CCCCC2)[nH]c2c1C(=O)CC(c1ccccc1Cl)C2 (configuration not stated) | inactive |
| Cc1cc(N)cc(C)c1-c1c(Br)cc(N)cc1Br | inactive |
| Cc1ccc(C(=O)O)cc1Nc1nc2ccccc2n2nnnc12 | inactive |
| COc1ccc(N=Cc2c(O)n(-c3cccc(C)n3)c(=O)c3ccccc23)c(OC)c1 | 13 µM (active) |
| CS(=O)(=O)N(CC(=O)N1CCN(Cc2ccccc2)CC1)c1ccccc1F | inactive |
| Cc1c(C(=O)N2CCOCC2)[nH]c2c1C(=O)CC(c1ccccc1Cl)C2 (configuration not stated) | inactive |
| CCCCn1c(N)c(N(Cc2ccccc2OC)C(=O)c2ccc([N+](=O)[O-])s2)c(=O)[nH]c1=O | inactive |
| CCOC(=O)C(=Cc1ccc(-n2cncn2)cc1)C(=O)OCC | inactive |
| CCN(Cc1ccccc1)c1ccc(/C=C(\C#N)c2ccccn2)cc1 | inactive |
| COc1ccccc1-c1noc(-c2ccc(NCc3ccco3)c([N+](=O)[O-])c2)n1 | 23.1 µM (active) |
| Nc1ccc2nc(-c3ccccc3)c(-c3ccccc3)nc2c1 | inactive |
| CCOc1ccc(-c2cc(C(F)(F)F)c(C#N)c(SCC(=O)Nc3ccccc3)n2)cc1 | 18.4 µM (active) |
| CN(NC(=O)c1ccccc1)c1nc2ccccc2nc1C(F)(F)F | inactive |
| CCOC(=O)c1c(CC(C)C)csc1/N=C/C1C(=O)CCCC1=O | inactive |
| COc1ccc(C(=O)Nc2cccc(/C=C/c3nc4ccccc4c(=O)[nH]3)c2)cc1 | inactive |
| CCOc1cc(C(=O)NN=C2CCCC2)cc(OCC)c1OCC | inactive |
| Cc1ccc(NC(=S)N/N=C2\CCCCC2C)cc1 (configuration not stated) | inactive |
| COc1cc2c(cc1OC)CN(C(=O)c1ccc3nc[nH]c3c1)CC2 | inactive |
| O=C(Oc1ccc(Cl)c2cccnc12)c1ccco1 | inactive |
| COc1cc(C2Oc3ccccc3C=C2[N+](=O)[O-])cc(OC)c1OC (configuration not stated) | inactive |
| CC1=CC(C)(C)NC(=S)N1c1ccc2ccccc2c1 | inactive |
| O=C(c1ccccc1F)n1c2c(c3ccccc31)CCCC2 | inactive |
| C=CCNC(=S)N/N=C(\C)c1ccc(OC)cc1 | inactive |
| N#CCc1ccc(NC(=O)/C=C/c2ccc([N+](=O)[O-])o2)cc1 | 8.2 µM (active) |
| COc1ccc2nc(NC(=O)c3nc(S(=O)(=O)Cc4cccc(C)c4)ncc3Cl)sc2c1 | inactive |
| CC(=O)c1cccc(NC(=O)/C=C/c2ccc([N+](=O)[O-])s2)c1 | 8.2 µM (active) |

| SMILES | Potency |
| --- | --- |
| Fc1ccc(-c2cnn3c(-c4cccs4)ccnc23)cc1 | 12.5 µM (active) |
| CN(C)CCCNc1cc(N2CCN(C3CCCCC3)CC2)c2noc3c2c1C(=O)c1ccccc1-3 | 20.6 µM (active) |
| CCOc1ccc(N(C)c2ccc(/C=C3/SC(=S)NC3=O)cc2)cc1 | 17.7 µM (active) |
| Cc1cc(C)c(C(=O)N(CCN(C)C)CC2CCCN(Cc3ccccc3F)C2)o1 (configuration not stated) | inactive |
| NC(=S)N/N=C\c1ccc(-c2cccc(Cl)c2Cl)o1 | inactive |
| Cc1ccc(Nc2nc(Cl)c(C=O)s2)cc1Cl | 16.4 µM (active) |
| Nc1[nH]c2cc([N+](=O)[O-])ccc2c1-c1ccccn1 | 8.2 µM (active) |
| COc1ccc(NC(=O)c2sc3nc(-c4cccnc4)ccc3c2N)cc1OC | 3.66 µM (active) |
| CSc1ccccc1NC(=O)COC(=O)/C=C/c1ccco1 | inactive |
| COc1ccccc1C(=O)N1CCN(c2cccc(Cl)c2)CC1 | inactive |
| CCOc1cc(S(=O)(=O)NCc2ccc(OC)cc2)c(OCC)cc1-n1cnnn1 | inactive |
| COc1cc(/C=C(\C#N)c2nc3ccccc3[nH]2)ccc1OCc1ccccc1F | 18.4 µM (active) |
| CCc1ccc(CNC(=O)Cc2ccc(NC(=O)C3=C(C)OCCS3)cc2)cc1 | inactive |
| C=CCSc1nc2ccccc2n1C(=O)/C=C/c1cc(OC)c(OC)c(OC)c1 | inactive |
| COc1ccc(N=c2oc3ccc(OC)cc3cc2-c2nc3ccccc3[nH]2)cc1 | inactive |
| Fc1ccc(CNc2nc3ccccc3n3nnnc23)cc1 | 16.4 µM (active) |
| CC[n+]1c(C=C2C=C(C)OC(C)=C2)sc2ccccc21 | 8.2 µM (active) |
| C=CCSc1nnc(C)c(/C=C/Nc2ccc(Cl)cc2)n1 | 20.6 µM (active) |
| COc1cc(CCC(=O)Nc2nnc(C)s2)cc(OC)c1OC | inactive |
| COc1ccccc1/C=C/C=N/n1c(-c2ccc(C)cc2)n[nH]c1=S | inactive |
| COc1ccc2c(C)cc(SCC(=O)N3CCOCC3)nc2c1 | 18.4 µM (active) |
| CN(C)c1ccc(/C=C/c2ccnc3ccc(N)cc23)cc1 | 18.4 µM (active) |
| O=C1c2ccccc2-c2onc3c(N4CCN(C5CCCCC5)CC4)cc(NCCO)c1c23 | 4.61 µM (active) |
| Nc1c(C(=O)Nc2ccc(S(=O)(=O)N3CCCC3)cc2)sc2nc3ccc(OC(F)(F)F)cc3cc12 | 20.6 µM (active) |
| COc1ccc(N(C)S(=O)(=O)c2cccc3cccnc23)c(OC)c1 | inactive |
| CCN1/C(=C/c2ccc3ccccc3[n+]2CC)C=Cc2ccccc21 | 9.2 µM (active) |

| SMILES | Potency |
| --- | --- |
| COc1ccc(NC(=O)CN2C(=O)C3(SCC(=O)N3c3ccccc3)c3ccccc32)cc1Cl (configuration not stated) | inactive |
| Cc1cc(C)c2nc(SCC(=O)N3CC(=O)Nc4ccccc43)c(C#N)cc2c1 | 12.5 µM (active) |
| N=C1C(c2nc3ccccc3[nH]2)=C(O)CN1c1ccccc1 | inactive |
| COc1cc(C(=O)OCC(=O)Nc2ccc(N3CCOCC3)cc2)ccc1OCC(C)C | inactive |
| FC(F)(Cl)c1nnc2ccc(Cl)nn12 | inactive |
| Cc1ccc(NC(=O)c2ccc(NCC3CCCO3)c([N+](=O)[O-])c2)cc1Cl (configuration not stated) | 16.4 µM (active) |
| O=C(OC12CC3CC(CC(C3)C1)C2)c1ccc(NCc2cc(O)ccc2O)cc1 | inactive |
| COc1ccc(C2C(C#N)=C(N)Oc3c2ccc2cccnc32)cc1OC (configuration not stated) | inactive |
| COC(=O)c1sccc1S(=O)(=O)N(CC(=O)Nc1cc(F)ccc1F)c1ccc(C)c(C)c1 | inactive |
| CCC(C)Sc1ccc(-c2nc3cc(C)ccn3c2NC2CCCCC2)cc1 (configuration not stated) | inactive |
| Cc1ccc(N2C(=O)CS/C2=C(\C(Cl)=C(Cl)Cl)[N+](=O)[O-])cc1 | inactive |
| Cc1c(N/N=C(\C#N)C(=O)c2ccc(Cl)cc2)c(=O)n(-c2ccccc2)n1C | 20.6 µM (active) |
| COCCNC(=O)C(=O)Nc1ccc2c(c1)N(S(=O)(=O)c1cccs1)CCC2 | inactive |
| Oc1cccc(Nc2nc(O)c(/C=C3\C=Nc4ccccc43)s2)c1 | 23.1 µM (active) |
| COc1ccc(-c2cnnc(N/N=C/c3ccc(O)c(OC)c3)n2)cc1 | inactive |
| Cc1ccc(NC(=S)Nc2ccccn2)c(C)c1 | inactive |
| CCN(CC)C(=O)c1sc2nc(-c3cccs3)cc(-c3ccc(Cl)cc3)c2c1N | 14 µM (active) |
| COc1cccc2sc(Nc3nc(-c4cc5ccccc5oc4=O)cs3)nc12 | inactive |
| O=C(N/N=C/c1cccs1)c1n[nH]c2c1CCC2 | inactive |
| O=C(NCc1ccco1)c1cccc2c1C(=O)c1ccc(N3CCC(Cc4ccccc4)CC3)cc1S2(=O)=O | 18.4 µM (active) |
| CCCOc1ccccc1C1CC(=O)NC2=C1C(=O)CCC2 (configuration not stated) | inactive |
| O=c1c(O)c(-c2cccs2)oc2ccccc12 | 2.59 µM (active) |
| N=C1S/C(=C\c2ccc(-c3cccc(Cl)c3)o2)C(=O)N1c1nccs1 | 20.6 µM (active) |
| CCOc1ccc(Cn2c3ccc(OC)cc3c3nc4ccccc4nc32)cc1 | 16.4 µM (active) |
| C[C@H]1CN([C@@H](C)CO)C(=O)Cc2cc(NC(=O)CCC(F)(F)F)ccc2O[C@H]1CN(C)S(=O)(=O)c1ccc(F)cc1 | inactive |
| COC(=O)c1c(-c2ccccc2Cl)noc1/C=C/N(C)C | inactive |

| SMILES | Potency |
| --- | --- |
| N#CC1CC(c2ccccc2)Nc2cc(Cl)ccc2N1 (configuration not stated) | inactive |
| Cc1ccc2c(c1)sc(-c1ccc(N(C)C)cc1)[n+]2C | 20.6 µM (active) |
| COCc1ccc(O)c2ncccc12 | inactive |
| C/C(CC(=O)NCc1ccco1)=N\NC(=O)COc1ccc(Cl)cc1Cl | inactive |
| Cc1ccccc1NC(=O)CSC1=C(C#N)C(c2ccsc2)CC(=O)N1 (configuration not stated) | inactive |
| CC(C)(C)c1ccc(Oc2ccc(NC(=O)c3ccccc3C(=O)O)cn2)cc1 | inactive |
| O=C(COC(=O)C12CC3CC(CC(Cl)(C3)C1)C2)N1CCCCC1 | inactive |
| COc1cccc(Cn2c(-c3nonc3N)nc3ccccc32)c1 | inactive |
| Cc1nonc1NC(=O)CSc1nc2c(C)cccc2cc1C#N | 18.4 µM (active) |
| c1ccc(-c2cccc(-c3ccccn3)n2)nc1 | inactive |
| Cc1ccc(C(=O)NC(=C(Cl)Cl)S(=O)(=O)c2ccccc2)cc1 | inactive |
| CCOc1ccc(C2CC(c3c(O)c4ccccc4oc3=O)=NN2c2ccccc2)cc1OC (configuration not stated) | 14.6 µM (active) |
| COc1ccc2nc3ccccc3nc2c1NC(=O)c1ccc(Cl)cc1Cl | 2.8 µM (active) |
| CCOC(=O)c1c(C)oc2ccc(N(C(=O)c3ccncc3)S(=O)(=O)c3ccc(Br)cc3)cc12 | inactive |
| CCN(CC)c1ccc(/C=C/c2cc(-c3ccccc3)c3ccccc3n2)cc1 | 11.2 µM (active) |
| O=C1OC(Nc2nc(-c3ccc(F)cc3)cs2)c2ccccc21 (configuration not stated) | inactive |
| N#Cc1cccc(NC(=O)CSc2ccc3c4c(cccc24)C(=O)c2ccccc2-3)c1 | 6.51 µM (active) |
| ClCc1nc2ccccc2n1Cc1ccccc1 | 16.4 µM (active) |
| CC(C)(C)OC(=O)NCc1ccc(NC(=O)c2nc[nH]c2C(=O)NCCCNC(=O)c2[nH]cnc2C(=O)Nc2ccc(CNC(=O)OC(C)(C)C)cc2)cc1 | inactive |
| CCCCCCc1cc2cc(-c3nnc(-c4ccccc4)o3)c(=O)oc2cc1O | 1.58 µM (active) |
| O=Cc1sc(Nc2ccccc2)nc1Cl | 23.1 µM (active) |
| COc1ccc2cc(-c3nc(Cl)c4c5c(sc4n3)CC(C)CC5)c(=O)oc2c1 (configuration not stated) | 4.11 µM (active) |
| C=CCN1C(=O)c2ccc(C(=O)N(CC(C)C)c3c(N)n(CCCC)c(=O)[nH]c3=O)cc2C1=O | inactive |
| CC(C)(C)OC(=O)NC(Cc1ccccc1)C(=O)N1CCC(C(=O)NCC(=O)Nc2ccc(F)cc2)CC1 (configuration not stated) | 18.4 µM (active) |
